The values below come from PubChem BioAssay (EPA / NIEHS).

Inconclusive results are not listed. Activity calls are given as the source filed them. How the source made its calls: active means hit-call score of the fitted dose curve at least 0.9, where 1 is the maximum; inconclusive means response in the unintended direction; inactive means score below 0.9.

A word on the AC50: it is the concentration giving half of the maximal activity seen.

Read-out in this test: ABC Transporter (ABCB11), ABCB11 (gene 8647)
In words: CLD_ABCB11_48hr: CellzDirect (CLD) Gene Expression Assay for ABC Transporter (ABCB11) at 48 hours (AID 2283697). Here is the method: CLD_48hr is a cell-based, multiplexed-readout assay that uses hepatocyte, a human liver primary cell, with measurements taken at 48 hours after chemical dosing in a 96-well plate.CLD_ABCB11_48hr is one of 16 assay component(s) measured or calculated from the CLD_48hr assay. It is designed to make measurements of mRNA induction, a form of inducible reporter, as detected with chemiluminescence signals by Quantitative Nuclease Protection Assay (qNPA) technology.Data from the assay component CLD_ABCB11_48hr was analyzed at the endpoint, CLD_ABCB11_48hr, in the positive analysis fitting direction relative to DMSO as the negative control and baseline of activity. Using a type of inducible reporter, gain-of-signal activity can be used to understand changes in the reporter gene as they relate to the gene ABCB11. Furthermore, this assay endpoint can be referred to as a primary readout. To generalize the intended target to other relatable targets, this assay endpoint is annotated to the transporter intended target family, where subfamily is ABC transporter.
Human hepatocyte cultures were treated daily for two consecutive days with fresh dosing solutions containing appropriate concentrations of the 320 ToxCast chemicals (chemical identities were blinded to CellzDirect and other ToxCast collaborators), vehicle control (0.2% DMSO), and positive control inducers as summarized in Table 1. Due to the large number of treatment groups and chemicals examined, the ToxCast chemicals were divided into two groups (spanning two independent cultures of hepatocytes from separate donor preparations (Hu778: ToxCast plates 1 and 2; Hu776: ToxCast plates 3 and 4). Each preparation of human hepatocyte cultures was treated with respective vehicle control, medium only control, set of six positive controls/reference chemicals for the five hepatic receptor pathways, and a subset of eight of the ToxCast chemicals (indoxacarb, pyrithiobac-sodium, norflurazon, cyhalofop-butyl, methomyl, thiram, acetochlor, and propiconazole). These replicate data, coupled with internal replicates designed within the blinded ToxCast chemical library, provided additional data to evaluate interindividual differences between hepatocyte preparations and their potential impact on chemical profiles.Cell morphology and integrity were evaluated using phase-contrast microscopy as an indicator of hepatocyte cell health (Tyson & Green, 1987). Cultures for each treatment group (i.e., media, vehicle [0.2% DMSO], positive control inducers [multiple concentrations], and the ToxCast chemicals [multiple concentrations]) were observed and cell morphology was assessed relative to vehicle control cultures at each harvest time point (0, 6, 24, or 48 h). […] Images were evaluated at the conclusion of the study to assess changes in cell integrity and account for the effects of chemical exposure on uncharacteristic changes in concentration-dependent gene expression profiles. The results from these determinations of apparent cytotoxicity were annotated (yes/no) alongside the corresponding qNPA data for reference.At the conclusion of each treatment period, hepatocyte cultures (96-well) were washed with 1 volume of HBSS, lysed by addition of 25 ul ArrayPlate lysis buffer (HTG, Tucson, AZ), and 70 ul/well of Denaturation Oil, denatured by incubation at 95C for 10 min, and frozen at approximately -70C until analysis by nuclease protection assay (qNPA) (Roberts et al., 2007). For qNPA analysis, cell lysates were thawed at 50C for approximately 30 min, qNPA probes were added, and samples were incubated at 95C for 10 min to begin the detection process by denaturing the target RNA, dissociating the duplexes and secondary structure hybridization. At the conclusion of the hybridization period, S1 nuclease reagent was added to each sample to digest all nonprotected nucleotides at 50C for 60-90 min. […]
`N#CSCSC#N`: the outcome was inactive.

In the case of `O=c1ccc(=O)[nH][nH]1`, the result was inactive.

For the molecule `CCC(=NOC/C=C/Cl)C1=C(O)CC(C2CCOCC2)CC1=O` (configuration not stated), the molecule was classed as inactive.

For the molecule `CC(C)=CC1C(C(=O)OCN2C(=O)C3=C(CCCC3)C2=O)C1(C)C` (configuration not stated), the result was inactive.

In the case of `CCOP(=O)(OCC)Oc1cc(C)nc(C(C)C)n1`, the molecule was called inactive.

For the molecule `COP(=O)(NC(C)=O)SC` (configuration not stated), the call was inactive.

For `COP(=O)(OC)SCn1c(=O)oc2cc(Cl)cnc21`, the molecule was called inactive.

For the molecule `CN(C)NC(=O)CCC(=O)O`, the call was inactive.

Turning to `CN(C)C(=O)Nc1cccc(C(F)(F)F)c1`, the molecule was classed as inactive.

Take `COc1cccc(C(=O)NN(C(=O)c2cc(C)cc(C)c2)C(C)(C)C)c1C`: the molecule was classed as inactive.

Turning to `CCOP(=S)(Oc1cnc(C(C)(C)C)nc1)OC(C)C` (configuration not stated), the result was inactive.

On to `CCCCSP(=O)(SCCCC)SCCCC`, for which the molecule was called inactive.

In the case of `CCCCOC(=O)[C@@H](C)Oc1ccc(Oc2ccc(C#N)cc2F)cc1`, the molecule was classed as inactive.

As to `C=C(C)[C@H]1Cc2c(ccc3c2O[C@@H]2COc4cc(OC)c(OC)cc4[C@@H]2C3=O)O1`, the AC50 is 3.73 µM (active).

On to `CN(C)[C@@H]1C(=O)C(C(N)=O)=C(O)[C@@]2(O)C(=O)C3=C(O)c4c(O)cccc4[C@@](C)(O)[C@H]3[C@H](O)[C@@H]12`, for which the outcome was inactive.

As for `CCCOc1nn(C(=O)NS(=O)(=O)c2ccccc2C(=O)OC)c(=O)n1C`, the molecule was called inactive.

Take `CC(COc1ccc(Oc2ccccc2)cc1)Oc1ccccn1` (configuration not stated): the outcome was inactive.

`C[N+]1(C)CCCCC1`: the outcome was inactive.

In the case of `COc1cc(OC)nc(Sc2cccc(Cl)c2C(=O)O)n1`, the outcome was inactive.

Consider `COP(=O)(OC)C(O)C(Cl)(Cl)Cl` (configuration not stated), for which the outcome was inactive.

As for `CCCSP(=O)(OCC)Oc1ccc(Br)cc1Cl` (configuration not stated), the call was inactive.

Regarding `CCOP(=S)(OCC)Oc1ccc2c(C)c(Cl)c(=O)oc2c1`, the result was inactive.

Consider `CCOP(=O)(SC(C)CC)N1CCSC1=O` (configuration not stated), for which the call was inactive.

With `CCCCOC(=O)c1ccccc1C(=O)O`, the molecule was classed as inactive.

As for `CC1=NNC(=O)N(/N=C/c2cccnc2)C1`, the molecule was classed as inactive.

`CC[C@H](C)[C@H]1O[C@]2(C=C[C@@H]1C)C[C@@H]1C[C@@H](C/C=C(\C)[C@@H](O[C@H]3C[C@H](OC)[C@@H](O[C@H]4C[C@H](OC)[C@@H](NC)[C@H](C)O4)[C@H](C)O3)[C@@H](C)/C=C/C=C3\CO[C@@H]4[C@H](O)C(C)=C[C@@H](C(=O)O1)[C@]34O)O2`: the molecule was called inactive.

On to `CCOC(=O)CC(SP(=O)(OC)OC)C(=O)OCC` (configuration not stated), for which the molecule was classed as inactive.
